# Results taken from PubChem BioAssay (NCATS).
# Results filed as inconclusive are left out. A call without a number means that no potency is given here. Calls of active or inactive are those of the source. The call rests on the fitted dose curve; in most records, active means well fitted inhibition curve with a large enough effect; inconclusive means small, poorly fitted or top-dose-only effect; inactive means flat fitted curve, though single readings scatter.
# Assay: Cytometry Cell-Based qHTS for Inhibitors of the mTORC1 Signaling Pathway in MEF cells (AID 2668)
# Settings: mTORC1 pathway readout; series mostly up to 38.3 µM
# From the text: NIH Molecular Libraries Probe Production Centers Network [MLPCN]
# NIH Chemical Genomics Center [NCGC]
# Assay Submitter (PI): Blenis, John; Hoffman, Greg; Harvard University
# NCGC Assay Overview: The mammalian target of rapamycin (mTOR) is an intracellular serine/threonine kinase Aberrant regulation of mTOR signaling plays a causative role in a number of human diseases, including cancer, benign tumors such as lymphangioleiomyomatosis (LAM) and Tuberous Sclerosis Complex (TSC), and metabolic diseases such as diabetes and obesity. This project aims to identify inhibitors of ribosomal protein S6 (rpS6) phosphorylation. The phosphorylation of rpS6 is a key event downstream of mTOR activation. The assay uses a phospho-specific antibody of phospho-rpS6 to detect inhibitors of mTOR activation. Mutations in the Tsc1 and Tsc2 genes are the underlying genetic lesions responsible for TSC, causing constitutive activation of the mTORC1 pathway and leading to profound effects on cell metabolism. Aberrant metabolism in cancer has recently received significant attention as a target to develop therapeutic agents in the treatment of cancer.1 As Tsc2-/- cells have lost the ability to respond to energy and growth factor deprivation, these cells are unable to properly down regulate cellular biosynthetic processes in response to metabolic stress, and are thus extremely sensitive to glucose deprivation-induced death.2 A central goal of this project is to explore the unique cell survival and metabolic properties of cells with Tsc1 or Tsc2 by screening for compounds that selectively target the Tsc2-/- MEFs by screening both Tsc2-/- and WT MEF cell lines. We hope to better understand these aspects of TSC physiology in order to exploit them for therapeutic benefit.
# NCGC Acumen Assay Protocol:
# For quantitative high throughput analysis of mTORC1 signaling, we developed a cell-based assay for immuno-fluorescence based detection of rpS6 phosphorylation on the Acumen Explorer that will be used a platform for the primary small molecule screen. Mouse embryonic fibroblasts (MEFs) are cultured in 1536-well plates using DMEM + 10% FBS. Twenty-four hrs after plating, test compounds (solubilized in DMSO) are delivered and incubated with the cells for 24 hrs at 37 degree Celsius. Following the incubation, media with compound is aspirated and the cells are fixed in 4% paraformaldehyde (PFA) containing PBS + 0.2% TX-100. Next, PFA is aspirated, cells are washed two times with PBS plus 0.2% TX-100 and the cells are blocked for 1 hr at room temperature (blocking buffer: LiCOR Blocking Buffer plus 0.2% TX-100). This is followed by aspiration and staining with Alexa-488 conjugated-phospho-rpS6 Ser235/236 antibody for 2 hours at room temperature (Cell Signaling Technology # 4803, 1:50 dilution in blocking buffer). Cells are washed two times with PBS plus 0.2% TX-100, and stained with 10 uM propidium iodide (PI) for 20-25 minutes for cell number measurement (1:500 dilution of Hoescht staining is also added for IN Cell imaging). The plates are scanned on the Acumen Explorer laser scanning instrument (TTP Labtech) using the 488nm laser for simultaneous excitation of the Alexa-488 and PI. The fluorescence emission from the Alexa-488 conjugated rpS6 phospho-235/236 antibody staining is selected using a […] band pass filter. Fluorescence emission from the PI stain is selected using a 575-640 nm band pass filter. The normalized phospho-S6 staining is calculated as the ratio of the integrated Alexa 488 intensity divided by the integrated PI intensity for the single concentration rapamycin control (7.5 nM) and DMSO columns. […] Inhibition of the pathway is defined based on the normalized phospho-S6 intensity in rapamycin treated cells. […]
# Potency means the concentration at half of the fitted maximal effect.
row,SMILES,Potency
1,CCN(CC)c1ncnc2c1ncn2[C@@H]1O[C@H](COP(=O)(O)OP(=O)(O)C(Br)(Br)P(=O)(O)O)[C@@H](O)[C@H]1O,inactive
2,CC1CN(S(=O)(=O)c2cccc3cnccc23)CCN1 (stereo not given),inactive
3,NCC1OC(O[C@H]2[C@H](O)[C@@H](OC3C(O)C(N)CC(N)C3OC3OC(CO)C(O)C(O)C3N)O[C@@H]2CO)C(N)C(O)C1O (stereo not given in full),inactive
4,O=C(O)[C@@H]1C[C@@H](C(=O)O)N1,inactive
5,CCCCCCCCCCCCCCCCCCNC(=O)OCC(COP(=O)([O-])OCC[n+]1ccsc1)OC (stereo not given),inactive
6,O=C(O)CC1CC(c2ccccc2)=NO1 (stereo not given),inactive
7,COc1ccccc1N1CCN(CCCCNS(=O)(=O)c2cccc3c(N(C)C)cccc23)CC1,16.5 µM (active)
8,Cc1nc2sccn2c(=O)c1CCN1CCC(=C(c2ccccc2)c2ccc(F)cc2)CC1,inactive
9,C[N+](C)(C)CCOP(=O)(O)OP(=O)([O-])OC[C@H]1O[C@@H](n2ccc(N)nc2=O)[C@H](O)[C@@H]1O,inactive
10,CNC(=O)[C@H]1O[C@@H](n2cnc3c(NCc4cccc(I)c4)ncnc32)[C@H](O)[C@@H]1O,inactive
11,C#CCN1C(C)=C(C(=O)OC)C(c2cccc([N+](=O)[O-])c2)C(C(=O)OCC)=C1C (stereo not given),inactive
12,OC[C@H]1O[C@@H](n2cnc3c(NC4CCCCC4)ncnc32)[C@H](O)[C@@H]1O,inactive
13,O=P(O)(O)C(Cl)(Cl)P(=O)(O)O,inactive
14,CSc1ccccc1N1CCN(CCCCCC(=O)NC2CCCc3ccccc32)CC1 (stereo not given),11.7 µM (active)
15,CC(C)NC[C@H](O)COc1cccc2[nH]ccc12,inactive
16,N#C/C(=C\c1ccc(O)c(O)c1)C(=O)c1ccc(O)c(O)c1,inactive
17,NCCSSCCN,inactive
18,CN1C2CCC1CC(OC(=O)C(O)c1ccccc1)C2 (stereo not given),inactive
19,COc1cccc(OC)c1OCCNCC1COc2ccccc2O1 (stereo not given),inactive
20,CNC(=O)[C@H]1O[C@@H](n2cnc3c(NCc4ccc(N)cc4)ncnc32)[C@H](O)[C@@H]1O,inactive

row,SMILES,Potency
1,Cn1cc(C2=C(c3ccc(Cl)cc3Cl)C(=O)NC2=O)c2ccccc21,inactive
2,C#C[C@]1(O)CC[C@H]2[C@@H]3CCC4=Cc5oncc5CC4(C)[C@H]3CCC21C (stereo not given in full),inactive
3,O=C(O)CC1CCCc2ccccc2C1O (stereo not given),inactive
4,CC(=O)N[C@H](C(=O)O)C(C)(C)SN=O,inactive
5,O=C1/C(=C/c2ccsc2)CC/C1=C\c1cccs1,inactive
6,O=C(O)CNC(=O)C(CS)Cc1ccccc1 (stereo not given),inactive
7,Cc1ccc(O)c(N=Nc2ccccc2)n1,inactive
8,C=CC(=O)c1ccc(CCCCCC)cc1,inactive
9,CN1[C@@H](CC(=O)c2ccccc2)CCC[C@H]1C[C@H](O)c1ccccc1,inactive
10,Nc1nc(Cl)nc2c1ncn2[C@@H]1O[C@H](CO)[C@@H](O)[C@H]1O,inactive
11,CC(C)CC(NP(=O)(O)O[C@@H]1O[C@@H](C)[C@H](O)[C@@H](O)[C@H]1O)C(=O)NC(Cc1c[nH]c2ccccc12)C(=O)O (stereo not given in full),inactive
12,COc1ccccc1CNCCCCCCNCCCCCCCCNCCCCCCNCc1ccccc1OC,inactive
13,COc1cc2c(CCNC(C)=O)c[nH]c2cc1Cl,inactive
14,CC1(C)CCC=[N+]1[O-],inactive
15,COc1cc(SC)ccc1C(=O)N1CCC(Cc2ccccc2)CC1,inactive
16,CO/S(=N\S(=O)(=O)c1ccc(Cl)cc1)c1ccc([N+](=O)[O-])cc1 (stereo not given),inactive
17,CCCN(CC1CC1)c1nc(C)nc(Nc2c(Cl)cc(Cl)cc2Cl)c1Cl,inactive
18,N#C/C(=C\c1ccc(-c2cc(Cl)ccc2Cl)o1)C(=O)Nc1cccc2ncccc12,inactive
19,Fc1cccc(/C=N/N=C/c2cccc(F)c2)c1,inactive
20,C[C@@H](NC(=O)/C(C#N)=C/c1ccc(O)c(O)c1)c1ccccc1,inactive
